For some of these results: Potency and affinity values are given separately. The source made the active and inactive calls. Unless noted, no rule for the calls is given here.
Legend:
[1] = antimalarial activity against Dd2 strain (AID 2302;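 active = growth inhibition above 50% at the single 2 µM test dose, taken to imply half-maximal potency below 2 µM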;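 also: 0% = DMSO untreated growth and 100% = chloroquine plus artemisinin killed control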); conditions: P. falciparum Dd2 in RBCs, LDH growth readout, 72 h; at 2 µM; hits give high values
[2] = HepG2 cytotoxicity, primary screen, cytotoxicity control for P. falciparum antimalarial project, cell-based, ATP luminescence (AID 2303;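 active = inhibition above 50%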;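 also: 0% = DMSO wells and 100% = digitonin-killed cells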); conditions: HepG2 viability, 24-48 h, at 10 µM, hits give high values
[3] = target: L-lactate dehydrogenase (Plasmodium falciparum (isolate CDC / Honduras)) (UniProt Q27743); assay: PfLDH activity inhibition – cell lysate, 3D7 strain, counter-screen for P. falciparum growth inhibition project (AID 2304);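 also: 0% = vehicle and 100% = reference inhibitor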; conditions: P. falciparum 3D7 crude extract, LDH APAD/NBT absorbance; at 2 µM; hits give high values
Chain of L-lactate dehydrogenase (Plasmodium falciparum (isolate CDC / Honduras)) (Q27743 whole entry, looked up): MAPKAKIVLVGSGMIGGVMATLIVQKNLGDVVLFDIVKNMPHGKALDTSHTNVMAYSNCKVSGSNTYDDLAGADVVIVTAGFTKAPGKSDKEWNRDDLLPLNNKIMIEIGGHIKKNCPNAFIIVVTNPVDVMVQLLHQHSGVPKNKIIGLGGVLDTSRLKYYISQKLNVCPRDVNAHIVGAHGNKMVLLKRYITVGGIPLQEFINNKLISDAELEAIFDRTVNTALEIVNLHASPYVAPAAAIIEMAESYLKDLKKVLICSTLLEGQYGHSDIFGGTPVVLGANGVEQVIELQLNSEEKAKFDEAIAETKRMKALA

[4] = inhibition of 3D7 malaria parasite growth – strain 3D7 (AID 2306);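 also: 0% = DMSO wells and 100% = chloroquine plus artemisinin control wells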; conditions: P. falciparum 3D7 erythrocytic growth, LDH absorbance, 72 h; at 2 µM; hits give high values
[5] = target: Calcium-dependent protein kinase 1 (Plasmodium falciparum (isolate 3D7)) (UniProt P62344); assay: PfCDPK1 kinase inhibitors, biochemical, TCAMS library (AID 1159585; cut-off not given, nearly all actives have IC50 up to about 0.98 µM;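 also: inhibitors leave more ATP so luminescence rises with inhibition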); conditions: recombinant PfCDPK1, Kinase-Glo ATP depletion luminescence
Chain of Calcium-dependent protein kinase 1 (Plasmodium falciparum (isolate 3D7)) (P62344 whole entry, looked up): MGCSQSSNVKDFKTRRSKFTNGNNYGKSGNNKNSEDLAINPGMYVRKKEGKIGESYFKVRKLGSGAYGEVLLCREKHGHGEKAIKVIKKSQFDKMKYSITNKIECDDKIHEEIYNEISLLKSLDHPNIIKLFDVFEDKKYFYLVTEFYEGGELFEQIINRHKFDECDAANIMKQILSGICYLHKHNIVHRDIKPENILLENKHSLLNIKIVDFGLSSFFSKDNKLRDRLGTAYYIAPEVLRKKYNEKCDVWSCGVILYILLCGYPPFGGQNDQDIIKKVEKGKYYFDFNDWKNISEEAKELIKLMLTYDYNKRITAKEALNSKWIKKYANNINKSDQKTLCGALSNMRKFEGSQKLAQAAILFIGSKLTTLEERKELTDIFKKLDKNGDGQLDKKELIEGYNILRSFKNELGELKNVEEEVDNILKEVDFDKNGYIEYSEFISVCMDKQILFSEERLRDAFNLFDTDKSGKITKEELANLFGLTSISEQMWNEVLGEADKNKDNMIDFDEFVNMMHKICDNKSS

[6] = target: Plasmodium falciparum protein kinase 6 (PK6, PF3D7_1337100) (UniProt Q8IDW1); assay: PfPK6 kinase inhibitors, biochemical, TCAMS library (AID 1159586); conditions: recombinant PfPK6, Kinase-Glo ATP depletion luminescence
Chain of Plasmodium falciparum protein kinase 6 (PK6, PF3D7_1337100) (Q8IDW1 1-305): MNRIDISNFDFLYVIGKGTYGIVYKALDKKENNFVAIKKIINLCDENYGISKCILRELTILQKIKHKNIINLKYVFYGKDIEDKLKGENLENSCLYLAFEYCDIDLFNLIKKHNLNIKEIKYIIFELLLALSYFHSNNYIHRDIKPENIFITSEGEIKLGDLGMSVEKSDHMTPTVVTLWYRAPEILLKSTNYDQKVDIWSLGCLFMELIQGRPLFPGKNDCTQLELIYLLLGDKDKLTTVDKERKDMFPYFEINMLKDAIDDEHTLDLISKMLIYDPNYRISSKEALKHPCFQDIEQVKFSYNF

[7] = target: Protein kinase 7 (PK7), Plasmodium falciparum 3D7 (PF3D7_0213400) (UniProt Q7YTF7); assay: inhibition of Plasmodium PK7 catalytic activity – biochemical, TCAMS antimalarial set, Kinase-Glo luminescence (AID 1159587); conditions: recombinant PfPK7, Kinase-Glo ATP depletion luminescence
Chain of Protein kinase 7 (PK7), Plasmodium falciparum 3D7 (PF3D7_0213400) (Q7YTF7 1-343): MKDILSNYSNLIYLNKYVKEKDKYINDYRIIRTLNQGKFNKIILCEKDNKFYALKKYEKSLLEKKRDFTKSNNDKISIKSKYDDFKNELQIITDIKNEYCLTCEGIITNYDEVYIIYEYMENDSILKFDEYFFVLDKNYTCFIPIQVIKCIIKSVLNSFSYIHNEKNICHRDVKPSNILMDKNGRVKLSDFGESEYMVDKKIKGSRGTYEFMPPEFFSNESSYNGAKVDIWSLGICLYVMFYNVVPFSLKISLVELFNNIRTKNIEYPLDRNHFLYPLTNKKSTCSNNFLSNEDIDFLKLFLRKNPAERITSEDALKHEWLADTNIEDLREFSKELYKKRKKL

[8] = target: Calcium-dependent protein kinase 4 (Plasmodium falciparum (isolate 3D7)) (UniProt Q8IBS5); assay: PfCDPK4 kinase inhibitors, biochemical, TCAMS library (AID 1159588; cut-off not given, nearly all actives have IC50 up to about 0.91 µM); conditions: recombinant PfCDPK4, Kinase-Glo ATP depletion luminescence
Chain of Calcium-dependent protein kinase 4 (Plasmodium falciparum (isolate 3D7)) (Q8IBS5 whole entry, looked up): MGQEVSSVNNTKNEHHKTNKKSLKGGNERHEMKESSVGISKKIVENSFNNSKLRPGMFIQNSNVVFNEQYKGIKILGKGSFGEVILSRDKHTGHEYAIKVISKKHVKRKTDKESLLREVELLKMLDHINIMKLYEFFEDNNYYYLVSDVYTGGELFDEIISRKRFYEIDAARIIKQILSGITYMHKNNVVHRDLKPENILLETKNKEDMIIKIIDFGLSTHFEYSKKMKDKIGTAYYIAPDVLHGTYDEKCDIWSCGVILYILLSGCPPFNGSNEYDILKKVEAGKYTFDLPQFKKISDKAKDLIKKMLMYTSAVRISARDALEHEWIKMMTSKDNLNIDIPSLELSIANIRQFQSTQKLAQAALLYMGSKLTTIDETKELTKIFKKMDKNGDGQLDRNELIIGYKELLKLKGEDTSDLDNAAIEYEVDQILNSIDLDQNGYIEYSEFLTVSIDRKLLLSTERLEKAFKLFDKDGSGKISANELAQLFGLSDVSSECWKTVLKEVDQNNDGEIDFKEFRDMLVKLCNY

CC(C)(C)c1ccc(CN2CCC(CNC(=O)c3cc(-c4ccccc4F)cs3)C2)cc1 (stereo not given)
inactive: inhibition [2] 46% | inhibition [3] 4% | outcome [5] | outcome [6] | outcome [7] | outcome [8]
active: growth inhibition [1] 98% | growth inhibition [4] 100%

O=C(C=Cc1ccc(Cl)c(Cl)c1)NCCCCCN1CCCC(CCCNS(=O)(=O)c2cccc3cccnc23)C1 (stereo not given)
active: growth inhibition [4] 96%
inactive: growth inhibition [1] 16% | inhibition [2] 37% | inhibition [3] 2% | outcome [5] | outcome [6] | outcome [7] | outcome [8]

O=C(/C=C/c1ccc(Cl)c(Cl)c1)NCC1CCN(Cc2ccc(O)cc2)CC1
active: growth inhibition [4] 98%
inactive: growth inhibition [1] -3% | inhibition [2] 4% | inhibition [3] 6% | outcome [5] | outcome [6] | outcome [7] | outcome [8]

Cc1ccc(Cn2cnc3cc(C(=O)Nc4ccc(-c5ccc(CN(C)C)cc5)cc4)ccc3c2=O)o1
inactive: growth inhibition [1] 12% | inhibition [2] 43% | inhibition [3] -1% | outcome [5] | outcome [6] | outcome [7] | outcome [8]
active: growth inhibition [4] 82%

CC(C)CCNC(=O)C1Cc2c([nH]c3cc(Br)ccc23)C2(CCN(CCc3ccccc3)CC2)N1 (stereo not given)
inactive: growth inhibition [1] 48% | inhibition [2] 14% | inhibition [3] -1% | outcome [5] | outcome [6] | outcome [7] | outcome [8]
active: growth inhibition [4] 97%

COc1ccccc1C1CCN(C2CCC(NC(=O)c3cc4ccccc4[nH]3)CC2)CC1 (stereo not given)
inactive: growth inhibition [1] 7% | inhibition [2] 49% | inhibition [3] 0% | outcome [5] | outcome [6] | outcome [7] | outcome [8]
active: growth inhibition [4] 88%

COc1cc2c(cc1OC)C(C(=O)Nc1ccc(C(F)(F)F)cc1)C(c1cccs1)N(C)C2=O (stereo not given)
active: growth inhibition [1] 86% | growth inhibition [4] 99%
inactive: inhibition [2] 31% | inhibition [3] 2% | outcome [5] | outcome [6] | outcome [7] | outcome [8]

Cc1cc2c(cc1C(F)(F)F)N(C(=O)Nc1ccc(C(=O)NC3CCN(Cc4ccccc4)C3)cc1)CC2 (stereo not given)
inactive: growth inhibition [1] 48% | inhibition [2] 19% | inhibition [3] -6% | outcome [5] | outcome [6] | outcome [7] | outcome [8]
active: growth inhibition [4] 100%

Cc1nnc2c(NC(=O)NC3CCCC3)cc3cc(-c4ccc(CN5CCN(C)CC5)cc4)ccc3n12
inactive: inhibition [3] -1% | outcome [5] | outcome [6] | outcome [7] | outcome [8]
active: growth inhibition [1] 91% | inhibition [2] 100% | growth inhibition [4] 99%

Fc1ccc(CNc2ncc(-c3ccsc3)c(-c3nccs3)n2)cc1
active: growth inhibition [1] 77% | growth inhibition [4] 94%
inactive: inhibition [2] 7% | inhibition [3] -2% | outcome [5] | outcome [6] | outcome [7] | outcome [8]

CCCCCc1cnc2nc(N)nc(N)c2c1
inactive: growth inhibition [1] 6% | inhibition [3] -1% | outcome [5] | outcome [6] | outcome [7] | outcome [8]
active: inhibition [2] 72% | growth inhibition [4] 82%

O=c1cc(NCCCNC(CNCCc2ccccc2)c2cc(Br)cc(Br)c2)[nH]c2ccccc12 (stereo not given)
active: growth inhibition [1] 53% | growth inhibition [4] 93%
inactive: inhibition [2] -2% | inhibition [3] 1% | outcome [5] | outcome [6] | outcome [7] | outcome [8]

CCOc1ccccc1[C@H]1[C@H](C(=O)C(C)(C)C)N2c3ccc(Br)cc3C=CC2C12C(=O)c1ccccc1C2=O (stereo not given in full)
active: growth inhibition [1] 94% | growth inhibition [4] 95%
inactive: inhibition [2] 17% | inhibition [3] 1% | outcome [5] | outcome [6] | outcome [7] | outcome [8]

Cn1c(Nc2cc(C(C)(C)C)on2)nc2cc(Nc3ccnc(Nc4cccc(S(=O)(=O)N5CCOCC5)c4)n3)ccc21
active: growth inhibition [1] 96% | growth inhibition [4] 101%
inactive: inhibition [2] 32% | inhibition [3] 5% | outcome [5] | outcome [6] | outcome [7] | outcome [8]

CC(C)N1CCC(NC(=O)N2CCCN(c3ncnc4cc(-c5ccccc5)sc34)CC2)CC1
active: growth inhibition [4] 87%
inactive: growth inhibition [1] 11% | inhibition [2] 31% | inhibition [3] -4% | outcome [5] | outcome [6] | outcome [7] | outcome [8]

COc1cc(OCCCCCCON2C(N)=NC(N)=NC2(C)C)cc(OC)c1OC
inactive: inhibition [2] 41% | inhibition [3] -5% | outcome [5] | outcome [6] | outcome [7] | outcome [8]
active: growth inhibition [1] 93% | growth inhibition [4] 94%

CC(C)C[C@@H](NC(=O)OC(C)(C)C)C(=O)Nc1ccc(Cc2ccc(NC(=O)[C@@H](CC(C)C)NC(=O)OC(C)(C)C)cc2)cc1
inactive: inhibition [2] 8% | inhibition [3] 6% | outcome [5] | outcome [6] | outcome [7] | outcome [8]
active: growth inhibition [1] 96% | growth inhibition [4] 96%

Fc1ccc2nc(-c3ccc(-c4ccc(CNCCc5ccncc5)cc4)s3)[nH]c2c1
inactive: inhibition [2] 34% | inhibition [3] -3% | outcome [5] | outcome [6] | outcome [7] | outcome [8]
active: growth inhibition [1] 100% | growth inhibition [4] 99%

CCCCCCCN1CC[C@@H](CCCc2ccnc3ccc(OCC4CCCNC4)cc23)[C@@H](CC)C1 (stereo not given in full)
active: growth inhibition [1] 100% | inhibition [2] 99% | growth inhibition [4] 98%
inactive: inhibition [3] -1% | outcome [5] | outcome [6] | outcome [7] | outcome [8]

CCOC(=O)c1c(C)noc1Nc1ccc(OC)cc1
inactive: growth inhibition [1] -6% | inhibition [2] -1% | inhibition [3] -6% | outcome [5] | outcome [6] | outcome [7] | outcome [8]
active: growth inhibition [4] 99%
